Bioassay records (PubChem BioAssay)
In the library only some 1.1% were active in any assay of this set; here they are far more common.
NR2F2 inh: NR2F2 (human) inhibition, primary screen | 0.7% of 370,000 active | P24468 | HEK293T NGFI-A luciferase reporter, luminescence | inhibition, % at 8.6 µM;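 active = inhibition above a per-plate cutoff, mean inhibition of test wells between control levels plus 3 SD, cut at about 38% in these data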;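 note: cells cotransfected with COUP-TFII expression vector driving the NGFI-A reporter; 0% = median of COUP-TF2 test wells and 100% = reporter-only cells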
SRC2 inh: human SRC2 (NCOA2) inhibition; HEK293 GAL4-SRC2 luciferase reporter, luminescence; Q15596; inhibition, % at 9 µM; 0.17% of 370,000 active;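 active = inhibition above the mean inhibition of all tested compounds plus 3 SD, set per campaign, cut at about 52% in these data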;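 note: 0% = DMSO treated cells and 100% = cells given Gossypol at 36 µM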
Target sequence (Q15596 whole entry, looked up, the tested form may be a part): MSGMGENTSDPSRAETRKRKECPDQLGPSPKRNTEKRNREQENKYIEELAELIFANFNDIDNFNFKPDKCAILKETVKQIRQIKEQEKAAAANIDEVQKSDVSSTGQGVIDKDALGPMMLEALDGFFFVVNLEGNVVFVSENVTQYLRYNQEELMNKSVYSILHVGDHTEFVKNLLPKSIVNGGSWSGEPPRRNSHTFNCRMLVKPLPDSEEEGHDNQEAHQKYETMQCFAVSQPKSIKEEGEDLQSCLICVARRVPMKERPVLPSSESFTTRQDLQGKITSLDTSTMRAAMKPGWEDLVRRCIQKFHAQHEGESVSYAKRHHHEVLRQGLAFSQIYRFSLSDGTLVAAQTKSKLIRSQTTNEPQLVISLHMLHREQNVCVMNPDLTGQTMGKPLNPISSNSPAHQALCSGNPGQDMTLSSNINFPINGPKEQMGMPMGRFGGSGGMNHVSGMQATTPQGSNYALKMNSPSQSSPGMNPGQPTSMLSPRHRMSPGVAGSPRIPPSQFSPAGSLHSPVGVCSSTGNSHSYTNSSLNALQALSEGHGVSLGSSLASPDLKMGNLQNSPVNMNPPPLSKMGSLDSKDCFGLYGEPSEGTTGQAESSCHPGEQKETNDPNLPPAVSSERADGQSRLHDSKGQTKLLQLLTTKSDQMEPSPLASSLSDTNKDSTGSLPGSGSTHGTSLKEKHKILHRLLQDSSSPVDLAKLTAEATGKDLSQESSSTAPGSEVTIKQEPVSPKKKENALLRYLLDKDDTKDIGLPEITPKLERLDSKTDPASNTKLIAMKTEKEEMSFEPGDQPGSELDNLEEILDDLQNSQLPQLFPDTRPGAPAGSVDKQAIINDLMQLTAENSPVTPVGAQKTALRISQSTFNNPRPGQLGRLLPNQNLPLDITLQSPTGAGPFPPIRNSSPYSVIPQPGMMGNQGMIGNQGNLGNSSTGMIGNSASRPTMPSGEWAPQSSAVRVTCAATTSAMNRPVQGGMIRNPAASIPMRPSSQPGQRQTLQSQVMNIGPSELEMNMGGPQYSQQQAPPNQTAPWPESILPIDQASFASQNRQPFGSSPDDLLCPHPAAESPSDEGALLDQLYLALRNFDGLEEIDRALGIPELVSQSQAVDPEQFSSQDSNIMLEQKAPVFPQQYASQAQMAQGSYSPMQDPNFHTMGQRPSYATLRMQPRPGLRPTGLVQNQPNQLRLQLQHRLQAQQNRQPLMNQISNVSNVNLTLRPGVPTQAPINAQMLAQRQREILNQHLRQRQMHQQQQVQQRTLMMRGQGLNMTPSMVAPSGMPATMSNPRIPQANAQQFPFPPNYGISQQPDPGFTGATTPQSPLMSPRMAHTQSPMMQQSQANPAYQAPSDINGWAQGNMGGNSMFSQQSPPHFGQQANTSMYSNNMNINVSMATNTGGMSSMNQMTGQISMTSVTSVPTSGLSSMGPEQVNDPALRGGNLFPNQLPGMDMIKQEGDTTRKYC
LRH-1 inv ag: suppresses constitutive activity of human LRH-1; O00482; HEK293T StAR-luciferase reporter, LRH-1 transfected, 24 h; inhibition, % at 3.6 µM; 0.13% of 360,000 active;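 active = inhibition above the mean inhibition of all tested compounds plus 3 SD, cut at about 73% in these data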;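 note: 0% = DMSO wells and 100% = reporter-only cells lacking LRH-1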
NCOA1 inh: human NCOA1 inhibition. Q15788. HEK293 GAL4-SRC1 luciferase reporter, luminescence. inhibition, % at 3.6 µM. 0.12% of 360,000 active. AID 588354;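 active = inhibition above the campaign mean plus 3 SD, with each screening campaign given its own cutoff, cut at about 60% in these data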;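 note: 0% = DMSO treated cells and 100% = gossypol at 36 µM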
NCOA3 inh: inhibits human SRC3 coactivator | AID 588352 | HEK293 GAL4-SRC3 luciferase reporter, luminescence | Q9Y6Q9 | inhibition, % at 3.6 µM | 0.17% of 360,000 active;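 active = inhibition above a per-campaign cutoff, the mean of all compounds plus 3 SD, cut at about 60% in these data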;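 note: 0% = DMSO-treated cells and 100% = gossypol-treated cells at 36 µM; higher means less SRC3-driven luciferase light from the GAL4 reporter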
GalR3 antagonist: human GalR3 antagonism. O60755. HEK293 GalR3-CNG cAMP membrane potential fluorescence; galR3 body fused to GalR1 C-terminus. inhibition, % at 3 µM. 0.44% of 360,000 active. AID 651719;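 active = inhibition above the screen-wide average plus 3 SD, cut at about 13% in these data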;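 note: forskolin and galanin both at EC90 stimulate the cells; cAMP rise reported by CNG channel membrane potential dye signal; 0% = forskolin plus galanin with DMSO and 100% = forskolin alone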
GalR3 antag conf: confirmation of human galanin receptor 3 antagonists; AID 652245; 59% of 1,600 active; shares compounds with GalR3 antagonist; HEK293 GalR3 CNG cAMP biosensor, membrane potential fluorescence; galR3 fused to GalR1 carboxy tail; challenged with forskolin and galanin at EC90; inhibition, % at 3 µM;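 active = inhibition above the primary screen's cutoff, the mean inhibition of all screened compounds plus 3 SD, cut at about 13% in these data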;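 note: 0% = forskolin plus galanin and 100% = forskolin alone with DMSO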
CNG parental: parental cell agonism counter-screen for GalR3 antagonists | shares compounds with GalR3 antagonist | HEK293-CNG parental cells, cAMP membrane potential fluorescence; normalised: DMSO wells 0%, forskolin wells 100% | activation, % at 3 µM | 10% of 1,600 active | AID 652268; in the data active = activation above about 1.3%
* marks the source's active call; other numbers are inactive results; / = no result shown.

SMILES | NR2F2 inh | SRC2 inh | LRH-1 inv ag | NCOA1 inh | NCOA3 inh | GalR3 antagonist | GalR3 antag conf | CNG parental
Cc1ccc(-c2cc(C(=O)O)c3sc(N4CCCCC4)nc3n2)cc1 | -4 | -14 | -32 | -12 | 5 | -3 | / | /
COC(=O)NNC(=O)c1ccc(Cl)cc1Cl | -16 | -21 | -24 | -3 | 4 | -2 | / | /
COc1ccc(-c2ccc(C(=O)NCc3ccc(F)c(F)c3)c3occc23)c(C)c1 | 16 | 3 | 18 | 5 | 1 | -3 | / | /
CCOc1ccc2[nH]c3c(NCCO)ncnc3c2c1 | -23 | -70 | 2 | -7 | -8 | -10 | / | /
CNCC(O)c1ccc(OC(=O)C(C)(C)C)c(OC(=O)C(C)(C)C)c1 (stereo not drawn) | -55 | -10 | -17 | -22 | -52 | 55* | 63* | 13*
C=C1c2cc(OC)ccc2NC(=O)N1CC | -17 | -16 | -7 | -1 | -1 | 0 | / | /
COc1ccc(C(=O)N/C(=C\c2ccccc2)C(=O)NC(CCSC)C(=O)O)cc1 (stereo not drawn) | 6 | 7 | 5 | -11 | -5 | -1 | / | /
CCCN(Cc1nnc(-c2ccccc2Cl)o1)C(=O)COc1ccc(Cl)cc1 | -1 | -9 | 14 | 2 | -14 | -3 | / | /
CN(C)CCCN1C(=O)C(=O)/C(=C(/O)c2ccncc2)C1c1cccnc1 (stereo not drawn) | 8 | 2 | 6 | -32 | 7 | -3 | / | /
COc1ccc([C@H]2CC(=O)C=C(c3cc(Cl)ccc3C)C2)cc1 | -17 | -7 | -3 | -8 | 4 | -6 | / | /
CN(C)S(=O)(=O)N1CCC(Oc2ccc(C(=O)NC3Cc4ccccc4C3)cc2)CC1 | 23 | -4 | -11 | -5 | -2 | 30* | 99* | 0
Cc1nc(S(=O)(=O)Cc2ccccc2Cl)nc2c1CCC2 | -2 | 13 | 15 | -11 | 9 | 27* | 3 | 0
CCCn1c(SCc2ccc(Cl)cc2)nc2c1c(=O)[nH]c(=O)n2C | -7 | -34 | 13 | -22 | -14 | 14* | 32* | 1.3*
OCC1CCCN(c2nc(CN3CCCCC3)nc3scc(-c4ccccc4)c23)C1 (stereo not drawn) | 2 | -13 | -22 | 10 | 18 | -12 | / | /
CC(=O)Nc1cccc(NC=C(C#N)C#N)c1 | -7 | -4 | 3 | 8 | 19 | 15* | -5 | 0
O=C(CN1C(=O)NC2(CCCC2)C1=O)NNC(=O)c1ccc(Cl)cc1 | 12 | 21 | -4 | 3 | -3 | -2 | / | /
COC(=O)c1sccc1-n1cccc1C(=O)C(=O)Nc1ccc(F)cc1 | 16 | 14 | 6 | -10 | -1 | 7 | / | /
CNc1ncnc2c1ncn2[C@@H]1O[C@H](CO)[C@@H](O)[C@H]1O | -41 | -23 | 1 | -27 | -12 | 77* | 17* | 0
Fc1cccc(-c2nnn3c2nc(Cl)c2ccccc23)c1 | -20 | -47 | -37 | -75 | -44 | 14* | 6 | 3.8*
O=C(NC(Cc1ccccc1)C(=O)O)/C(=C/c1ccccc1)NC(=O)c1ccco1 (stereo not drawn) | -13 | 7 | 2 | -7 | -8 | 16* | 8 | 0
O=C(/C=C/c1ccccc1)NC(NC(=S)Nc1cccc(O)c1)C(Cl)(Cl)Cl (stereo not drawn) | 12 | -30 | 5 | 0 | 9 | 18* | 17* | -1
Oc1ccccc1N=N/C(=N/Nc1ccccc1O)c1ccccc1 | 16 | -38 | 7 | -5 | -18 | 2 | / | /
COc1cc(CN(C)CC(=O)c2[nH]c(C)c(C(C)=O)c2C)ccc1OC(F)F | 25 | 14 | 21 | -20 | 22 | 19* | 12 | 0
CCC(Sc1nc2n[nH]c(C)c2c(=N)n1-c1cccc(Cl)c1C)C(=O)N(CC)CC (stereo not drawn) | -27 | -45 | -2 | 13 | 19 | 17* | 71* | 1
Cc1cccc(NCc2nc3ccccc3n2Cc2ccccc2)c1 | -7 | -36 | -28 | -13 | -28 | -6 | / | /
SMILES | NR2F2 inh | SRC2 inh | LRH-1 inv ag | NCOA1 inh | NCOA3 inh | GalR3 antagonist | GalR3 antag conf | CNG parental
CC(=O)c1ccc(OCc2cc([N+](=O)[O-])cc3c2OCOC3)cc1 | -29 | 6 | -24 | 3 | 6 | -5 | / | /
Cn1cnc([N+](=O)[O-])c1S(=O)(=O)c1ccc(Cl)cc1 | -10 | 13 | 29 | -3 | -10 | 13* | 1 | 0
Cc1cc(-c2ccccc2)cc(=O)[nH]1 | 5 | -21 | 25 | -36 | 2 | 19* | 12 | 0
O=C(O)c1cc(-c2ccccc2)nc2nc(N3CCCCC3)sc12 | -18 | 2 | / | / | / | 13* | 0 | 0
Cc1ccc(N2C(=O)c3cccc4c([N+](=O)[O-])ccc(c34)C2=O)c2cccnc12 | 3 | 18 | 15 | 7 | 12 | 14* | 17* | 0
Cn1c(=O)[nH]c(NCCc2ccc(O)cc2)c([N+](=O)[O-])c1=O | -3 | -8 | -9 | -10 | 26 | -4 | / | /
Cc1cc(Br)c(S(=O)(=O)NCc2cccnc2)cc1C | -8 | 18 | 7 | 17 | 4 | -11 | / | /
COc1ccc(NC(=O)c2ccccc2O)c(OC)c1 | -36 | -46 | -125 | -110 | -82 | -5 | / | /
O=C1c2ccc(Oc3cccc([N+](=O)[O-])c3)cc2C(=O)N1c1ccccn1 | 4 | -2 | -7 | 2 | 3 | -4 | / | /
O=C(Nc1cc(Sc2nc3ccccc3s2)cc([N+](=O)[O-])c1)c1ccccc1 | 5 | 24 | 11 | -12 | -2 | 0 | / | /
COc1ccc(NS(=O)(=O)c2ccc3oc(SC(C)C(N)=O)nc3c2)cc1 (stereo not drawn) | 36 | -1 | 25 | 5 | 18 | 24* | 0 | 0
CC(=O)NCCC1CCN(c2nc3nonc3nc2N(C)Cc2ccccc2)CC1 | -2 | 24 | 2 | 0 | 11 | 20* | 0 | 0
COc1ccccc1Nc1ccc(C(=O)O)cc1[N+](=O)[O-] | 6 | -4 | -8 | 4 | 3 | -6 | / | /
CC(C)(C)NC1=CC(=O)OC12CCCCC2 | -4 | -11 | 0 | 8 | 12 | -6 | / | /
Cc1nc2ccccn2c1C(=O)/C=C/c1ccc(F)cc1 | -3 | -46 | -68 | -27 | -8 | 3 | / | /
